In PubChem BioAssay AID463173 (ICCB-Longwood Screening Facility, Harvard Medical School, 2010):
In all, about 52,000 compounds went through this assay and about 1,700 (3.3%) were called active. No stated cut-off is given here; in the data, active means survival mostly below about 52% (no sharp cut-off); inactive means mostly above about 56%. This excerpt belongs to a sample that is enriched for actives.

test system: Wild type; assay: S. aureus survival, RN4220 and DeltatarO strains – OD600, teichoic acid synthesis inhibitors, primary screen (AID 463173); details: S. aureus RN4220 wild type/DeltatarO growth, OD600, 18 h, stronger effect = lower value, screened at 18.75 µg/mL (by protocol)

Row | SMILES | survival
1 | NC(=O)/C=C/C(=O)Nc1ccc2c(c1)OCO2 | 89% (inactive)
2 | CCn1c(C(=O)NCc2ccccc2Br)cc2oc3ccccc3c21 | 36% (inactive)
3 | N#Cc1nc(COc2cccc(Cl)c2)oc1NCCc1ccccc1 | 19% (inactive)
4 | Cc1ccc(C)c(NC(=O)CCc2nc(-c3ccc(C(C)(C)C)cc3)no2)c1 | 109% (inactive)
5 | COc1ccc(NC(=O)c2c(C(=O)Nc3ccccc3)sc3nc(C)cc(=O)n23)cc1 | 93% (inactive)
6 | COc1cc(-c2nc(-c3ccc4c(c3)[nH]c(=O)n4C)no2)cc(OC)c1OC | 83% (inactive)
7 | Cc1ccc(-c2nonc2NC(=O)c2ccco2)cc1C | 79% (inactive)
8 | COc1ccc(CCNCc2ccc3c(c2)n(C)c(=O)n3C)cc1OC | 111% (inactive)
9 | CCOC(=O)c1c(C)oc2ncnc(Nc3ccc(OCC)cc3)c12 | 72% (inactive)
10 | Cc1ccc(OCCn2cc(C(=O)C3CCCCC3)c3ccccc32)cc1 | 1% (active)
11 | Cc1nc(C)c(-c2csc(NCc3ccccc3)n2)s1 | 123% (inactive)
12 | O=C(NCCCN1CCN(c2ccccc2)CC1)c1nnc(Cc2ccc(F)cc2)o1 | 98% (inactive)
13 | CCOc1ccc(C(=O)c2cnc3ccc(Cl)cc3c2S(=O)(=O)c2ccc(C)cc2)cc1 | 86% (inactive)
14 | Cc1cccc(C)c1OCCCn1c(CCNC(=O)C2CCCCC2)nc2ccccc21 | 28% (active)
15 | CCOC(=O)c1ccccc1NC(=O)CSc1nc2cn(CC)nc2c(=O)n1Cc1ccc(Cl)cc1 | 67% (inactive)
16 | CCOC(=O)c1c(-c2ccccc2)oc2ccc(NS(=O)(=O)c3ccc(OC)cc3)cc12 | 66% (inactive)
17 | Cc1cc(NC(c2nnc(-c3ccccc3)o2)c2ccccc2F)ccc1Br (stereo not given) | 9% (active)
18 | O=C(COc1ccccc1Cl)N(Cc1ccco1)Cc1ccco1 | 81% (inactive)
19 | Cc1c(Cl)cccc1-n1c(SCC(=O)NCc2ccccc2)nc2n[nH]c(C)c2c1=N | 134% (inactive)
20 | CCC(=O)N1CCc2cc(Br)cc(S(=O)(=O)N3CCN(c4ccccc4OC)CC3)c21 | 72% (inactive)
21 | CC(=O)Nc1c(C)nn(-c2ccccc2)c1N1CCC(C(=O)Nc2ccc(F)cc2Cl)CC1 | 60% (inactive)
22 | CCN(CC)CCN(C(=O)c1ccco1)c1nc2c(C)cccc2s1 | 98% (inactive)
23 | Cc1c2cnn(-c3ccccc3)c(=O)c2c(C)n1C(C)C(=O)Nc1ccccc1C(F)(F)F (stereo not given) | 81% (inactive)
24 | CC(C)(C)c1ccc(C(=O)Nc2cc(-c3nc4ccccc4o3)ccc2Cl)cc1 | 2% (active)

Row | SMILES | survival
25 | CCOc1ccc(NCc2nc3ccccc3n2CCOc2ccc(C)cc2)cc1 | -20% (active)
26 | COc1ccc(-c2nc3cc(N=Cc4ccccc4O)ccc3o2)cc1 | 111% (inactive)
27 | O=C(CN1C(=O)CSC1=O)N1CCCCC1 | 97% (inactive)
28 | CCOc1cc(C(=O)N2CC(=O)Nc3ccc(F)cc3C2c2ccccc2)cc(OCC)c1OCC (stereo not given) | 75% (inactive)
29 | O=C(CSc1nnc(-c2ccccc2Cl)o1)N1CCCc2ccccc21 | 35% (inactive)
30 | NC(=O)CSc1nnc(C2CC2)n1Cc1ccccc1 | 93% (inactive)
31 | Cc1ccc(Cn2cc(S(=O)(=O)c3cccc(C)c3)c(=O)c3cc(F)c(N4CCOCC4)cc32)cc1 | 82% (inactive)
32 | O=C1CCSc2ccc(S(=O)(=O)Nc3cccc(C(F)(F)F)c3)cc2N1 | -4% (active)
33 | COc1ccc(Br)cc1C(=O)Nc1cccc2ccc(C)nc12 | 63% (inactive)
34 | NCCC(=O)N1c2ccccc2Sc2ccc(Cl)cc21 | 104% (inactive)
35 | Oc1ccccc1-c1nc(-c2cccs2)c(-c2cccs2)[nH]1 | -11% (active)
36 | O=C(/C=C/c1ccco1)OCCN1CCOCC1 | 92% (inactive)
37 | COc1ccc(OC)c(CNc2nc3ccc(C)cc3n3nnnc23)c1 | 85% (inactive)
38 | CCOc1cccc2cc(-c3nc4sc5c(c4c(=O)[nH]3)CCC(C)C5)c(=O)oc12 (stereo not given) | 119% (inactive)
39 | CC1(C)Cc2ccccc2-c2nnc(-c3ccccc3)n21 | 95% (inactive)
40 | Cn1cc(S(=O)(=O)N2CCCCC2)cc1C(=O)N1CCN(c2ccc(F)cc2)CC1 | 65% (inactive)
41 | CCOC(=O)C1CCN(c2nc(-c3ccc(Br)cc3)nc3ccccc23)CC1 | 75% (inactive)
42 | Cc1ccc(CN2C(=O)CN(C3CCCCCC3)C(=O)C2c2ccc(F)cc2)cc1 (stereo not given) | 1% (active)
43 | Cc1ccc(S(=O)(=O)c2nc(-c3cccs3)oc2N2CCC(C)CC2)cc1 | -10% (active)
44 | Cc1ccc(N(O)C(=O)Nc2ccccc2)cc1 | 119% (inactive)
45 | COc1ccc(CNC(=O)CCS(=O)(=O)c2ccc3c(c2)CC(C)N3C(=O)C2CC2)cc1 (stereo not given) | 76% (inactive)
46 | CCOc1ccc(-n2c(SCC(=O)Nc3ccc(F)cc3)nc3c([nH]c4ccccc43)c2=O)cc1 | 88% (inactive)
47 | O=C(CSc1nnc(-c2ccc(Br)cc2)n1-c1ccccc1)c1ccccc1 | 97% (inactive)
48 | CCOc1ccc(NC(=O)c2sc3nc4c(c(-c5ccc(OC)cc5)c3c2N)C(=O)CC(C)(C)C4)cc1 | 69% (inactive)

Row | SMILES | survival
49 | CCOC(=O)c1c(NC(=O)c2ccccc2C)sc2c1CCCC2 | -8% (active)
50 | Cc1ccc(S(=O)(=O)c2nc(-c3cccc(C)c3)oc2N2CCN(c3ccccc3)CC2)cc1 | 117% (inactive)
51 | Cc1ccc(C2CCN(C(=O)Nc3ccc(Cl)c(Cl)c3)C2)cc1 (stereo not given) | -3% (active)
52 | Clc1cccc(N2CCN(c3ncnc4c3nc3n4CCCC3)CC2)c1 | 117% (inactive)
53 | Oc1ccccc1-c1nc2cnccn2c1Nc1ccc(Cl)cc1 | -16% (active)
54 | CC1CCN(S(=O)(=O)c2ccc3c(ccn3CC(=O)NCc3ccccc3F)c2)CC1 | 53% (inactive)
55 | CCOC(=O)C1CCCN(C(=O)c2ccc(C)c(NC(=O)c3nsc4ccccc34)c2)C1 (stereo not given) | 123% (inactive)
56 | Cc1ccccc1-c1nc(CN2CCC(C(=O)NCc3ccccc3Cl)CC2)c(C)o1 | 85% (inactive)
57 | CCN(C(=O)c1cc2c(Cl)nc3ccccc3c2s1)c1cccc(Cl)c1 | 76% (inactive)
58 | Cc1ccccc1C(=O)Nc1sc2c(c1C(=O)N1CCC(C)CC1)CCCC2 | 64% (inactive)
59 | CN1CCc2nc3sc(C(=O)c4ccc5c(c4)OCO5)c(N)c3cc2C1 | 116% (inactive)
60 | Oc1ccc(-c2nnc(SCc3ccc(Cl)cc3)o2)cc1 | 112% (inactive)
61 | Cc1ccc(Nc2c(-c3cc(Br)ccc3F)nc3cc(C)ccn23)cc1 | 0% (active)
62 | Cc1cc(-c2ccccc2)n2nc(-c3cccc(Br)c3)cc2n1 | 55% (inactive)
63 | O=C(NC1CCCCC1)c1cc2c(Cl)nc3ccccc3c2s1 | 77% (inactive)
64 | Cc1cc(C)cc(Nc2nnc(-n3nc(C)cc3C)c3ccccc23)c1 | 86% (inactive)
65 | CCOc1cc(C2CC(=O)Nc3c2c(C)nn3-c2nc(C)cc(C)n2)ccc1O (stereo not given) | 83% (inactive)
66 | COc1ccc(NC(=O)c2cc3c(=O)n(Cc4cccnc4)ccc3nc2C)c(OC)c1 | 88% (inactive)
67 | Cc1ccc2c(c1)sc1nc(=O)n(-c3ccc(Cl)c(Cl)c3)c(=O)n12 | -4% (active)
68 | COc1ccccc1C(=O)CC1(O)C(=O)N(CC(N)=O)c2ccccc21 (stereo not given) | 65% (inactive)
69 | O=C(Nc1ccccc1C(=O)OCc1cc(=O)n2ccsc2n1)c1ccccc1Cl | 75% (inactive)
70 | CCOc1ccc(-n2c(SCC(=O)N3CCCCC3)nc3c([nH]c4ccccc43)c2=O)cc1 | 94% (inactive)
71 | COc1ccc2c(CNC3CCCCCC3)c(C(=O)O)n(Cc3ccccc3F)c2c1 | 89% (inactive)
72 | CC1=C(C(=O)Nc2ccccc2)C(c2ccc(O)cc2)n2nc(SCc3ccccc3)nc2N1 (stereo not given) | 115% (inactive)

Row | SMILES | survival
73 | COc1ccc2cc(CNc3ccc(C)cc3)c(=O)n(CC(=O)Nc3ccc(C)cc3Cl)c2c1 | 74% (inactive)
74 | CCOc1ccc(NC(=O)/C=C\C(=O)N(c2ccc(C(C)C)cc2)C(C(=O)NCc2ccco2)c2ccc(F)cc2)cc1 (stereo not given) | 51% (inactive)
75 | Cc1ccc(Cn2cc(C(=O)c3ccc(C)cc3)c(=O)c3ccc(C)nc32)cc1 | 20% (active)
76 | O=S(=O)(NCc1nc2cccnc2n1Cc1ccc(F)cc1)c1ccc(Cl)s1 | -6% (active)
77 | CCn1cc(C(=O)NCCc2ccccc2)c(=O)c2cc(S(=O)(=O)N3CCOCC3)ccc21 | 85% (inactive)
78 | CCc1ccc(Cn2c(CNS(=O)(=O)c3ccc(C)c(C)c3)nc3cccnc32)cc1 | 71% (inactive)
79 | O=C(CSc1nc2c([nH]c3ccccc32)c(=O)n1-c1ccccc1)N1CCc2ccccc21 | 73% (inactive)
80 | CCOc1ccc(OCC)c(NS(=O)(=O)c2c(C(=O)N3CCC(C)CC3)c(C)n(C)c2C)c1 | 0% (active)
81 | Cc1ccc(-c2nc3cc(Cl)ccc3o2)cc1NC(=O)c1cc2ccccc2o1 | 72% (inactive)
82 | CN1CCN(c2ncc3c(n2)CCN(Cc2ccccc2Cl)C3)CC1 | 71% (inactive)
83 | Fc1cc(Br)ccc1Nc1c2c(nc3nc(-c4cccs4)nn13)CCCC2 | 0% (active)
84 | O=C(Nc1cccc(F)c1)c1ccc2oc(=O)n(Cc3ccccc3)c2c1 | 81% (inactive)
85 | Cc1ccc2nc3c(c(Nc4ccc(C)c(C)c4)c2c1)CCC3 | 39% (inactive)
86 | CCOC(=O)c1c(Nc2ccc(O)cc2)nnc(-c2ccccc2)c1-c1ccccc1 | 96% (inactive)
87 | COC(=O)c1ccc([C@@H]2Nc3c(OC)ccc(C)c3[C@@H]3C=CC[C@@H]32)cc1 | 77% (inactive)
88 | CCOC(=O)CSc1nc2c(sc3ccccc32)c(=O)n1CCc1ccccc1 | 75% (inactive)
89 | CC1CCN(C(=O)Cn2c(SCC(=O)NC(C)(C)C)nc3ccccc32)CC1 | 102% (inactive)
90 | O=C(NCCn1cc(SCc2ccc(C(F)(F)F)cc2)c2ccccc21)c1ccccc1F | 35% (inactive)
91 | CC(=O)Nc1ccc(NC(=O)C2CCN(c3c(NC(C)=O)c(C)nn3-c3ccccc3)CC2)cc1 | 63% (inactive)
92 | O=C(CSc1nc(-c2ccccc2)no1)N1CCN(c2ccc(F)cc2)CC1 | 91% (inactive)
93 | Cc1nc2nc(NC(=O)C(C)C)[nH]n2c(=O)c1Cc1ccccc1 | 88% (inactive)
94 | COc1ccc(NC(=O)c2cc(C(C)=O)n3ccccc23)cc1Cl | 87% (inactive)
95 | Cc1ccc(Cc2c(C)nc3nc(SCC(=O)NCCC(C)C)nn3c2C)cc1 | 64% (inactive)
